Laboratory results: PubChem BioAssay AID1159580 (chemical genetic matrix, 2015)
Values joined by “and” are separate entries in the source; they are usually repeats but may differ in a detail not shown here. Equal values may be shown once. The whole screen tested about 5,500 compounds, of which about 2,000 (36%) were called active. Not shown: some 18% with an inconclusive outcome. Cut-off read from the data, not from the text of the source: active = normalized growth mostly below about 0.91 (no sharp cut-off); inconclusive = no clear call, values can overlap the other calls; inactive = mostly above about 0.92. This is one part of the list.

Assay: chemical genetic growth profiling, strain panel (AID 1159580);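 note: tested at 20 µM; growth read once vehicle control cultures reached saturation at 30 °C; 1 = growth at the plate median or of vehicle wells; lower values mean less growth of the strain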
Conditions: S. cerevisiae deletion strains, growth OD

Measured: normalized growth

CCCC(=O)O[C@]1(C(=O)CO)CCC2[C@@H]3CCC4=CC(=O)CC[C@]4(C)C3[C@@H](O)C[C@@]21C (stereo not given in full)
inactive: locus YAL013W, strain DEP1, stronger effect = lower value 1.01 | locus YAL021C, strain ccr4, stronger effect = lower value 0.997 | locus YAL026C, strain drs2, stronger effect = lower value 1.02 | locus YAL030W, strain snc1, stronger effect = lower value 1 | locus YBL061C, strain skt5, stronger effect = lower value 1 | locus YBR009C, strain hhf1, stronger effect = lower value 1 | locus YBR021W, strain FUR4, stronger effect = lower value 1.02 | locus YBR023C, strain chs3, stronger effect = lower value 1 | locus YBR171W, strain sec66, stronger effect = lower value 1.01 | locus YBR229C, strain ROT2, stronger effect = lower value 1.02 | locus YBR231C, strain swc5, stronger effect = lower value 1 | locus YBR279W, strain paf1, stronger effect = lower value 0.996 | locus YCL011C, strain gbp2, stronger effect = lower value 1.01 | locus YCL016C, strain dcc1, stronger effect = lower value 1.01 | locus YCL029C, strain bik1, stronger effect = lower value 0.983 | locus YCL061C, strain MRC1, stronger effect = lower value 1 | locus YCL069W, strain vba3, stronger effect = lower value 1 | locus YCR088W, strain abp1, stronger effect = lower value 1.01 | locus YDL005C, strain med2, stronger effect = lower value 1.01 | locus YDL035C, strain GPR1, stronger effect = lower value 0.997 | locus YDL040C, strain nat1, stronger effect = lower value 1.01 | locus YDL074C, strain BRE1, stronger effect = lower value 1.01 | locus YDL101C, strain DUN1, stronger effect = lower value 1.01 | locus YDL134C, strain PPH21, stronger effect = lower value 1.01 | locus YDL185W, strain tfp1, stronger effect = lower value 0.965 | locus YDL192W, strain arf1, stronger effect = lower value 0.98 | locus YDR001C, strain nth1, stronger effect = lower value 1.01 | locus YDR069C, strain doa4, stronger effect = lower value 1.01 | locus YDR101C, strain arx1, stronger effect = lower value 1.01 | locus YDR137W, strain rgp1, stronger effect = lower value 1.01 | locus YDR150W, strain NUM1, stronger effect = lower value 1.01 | locus YDR159W, strain sac3, stronger effect = lower value 0.998 | locus YDR162C, strain NBP2, stronger effect = lower value 0.991 | locus YDR195W, strain ref2 0.99 | locus YDR297W, strain sur2, stronger effect = lower value 1.01 | locus YDR318W, strain mcm21, stronger effect = lower value 1 | locus YDR334W, strain swr1, stronger effect = lower value 1.02 | locus YDR335W, strain msn5, stronger effect = lower value 1 | locus YDR388W, stronger effect = lower value 0.976 | locus YDR392W, strain spt3, stronger effect = lower value 1.01 | locus YDR502C, strain sam2, stronger effect = lower value 0.981 | locus YEL003W, strain gim4, stronger effect = lower value 1.01 | locus YEL037C, strain rad23, stronger effect = lower value 1 | locus YEL061C, strain CIN8 (second series), stronger effect = lower value 1.01 | locus YEL061C, strain CIN8, stronger effect = lower value 1 | locus YER015W, strain faa2, stronger effect = lower value 1.01 | locus YER016W, strain bim1, stronger effect = lower value 1.01 | locus YER110C, stronger effect = lower value 0.946 | locus YER111C, strain swi4, stronger effect = lower value 1.01 | locus YER155C, strain BEM2 (second series), stronger effect = lower value 1.01 | locus YER155C, strain BEM2, stronger effect = lower value 1.02 | locus YER167W, strain BCK2, stronger effect = lower value 1.01 | locus YFR010W, strain ubp6, stronger effect = lower value 1.01 | locus YGL078C, strain dbp3, stronger effect = lower value 0.978 | locus YGL086W, strain mad1, stronger effect = lower value 0.99 | locus YGL167C, strain pmr1, stronger effect = lower value 1.01 | locus YGL173C, strain kem1, stronger effect = lower value 1 | locus YGL227W, strain vid30, stronger effect = lower value 1.02 | locus YGL240W, strain doc1, stronger effect = lower value 1.01 | locus YGL248W, strain PDE1, stronger effect = lower value 1.02 | locus YGL253W, strain hxk2, stronger effect = lower value 1.01 | locus YGR135W, strain pre9, stronger effect = lower value 0.939 | locus YGR229C, strain SMI1, stronger effect = lower value 0.987 | locus YGR252W, strain gcn5, stronger effect = lower value 0.94 | locus YHR013C, strain ard1, stronger effect = lower value 1.01 | locus YHR027C, strain rpn1, stronger effect = lower value 1 | locus YHR030C, strain SLT2, stronger effect = lower value 1.01 and 1.04 | locus YHR079C, strain IRE1 (second series), stronger effect = lower value 0.997 | locus YHR079C, strain IRE1, stronger effect = lower value 1.05 | locus YHR094C, strain hxt1, stronger effect = lower value 0.984 | locus YHR129C, strain ARP1, stronger effect = lower value 1.01 | locus YHR142W, strain chs7, stronger effect = lower value 1.02 | locus YHR200W, strain rpn10, stronger effect = lower value 0.994 | locus YIL066C, strain RNR3, stronger effect = lower value 1.02 | locus YIL073C, strain SPO22, stronger effect = lower value 0.867 | locus YIL125W, strain kgd1, stronger effect = lower value 0.994 | locus YIR030C, strain dcg1, stronger effect = lower value 0.994 | locus YJL092W, strain hpr5, stronger effect = lower value 1.01 | locus YJL095W, strain BCK1 (second series), stronger effect = lower value 1 | locus YJL095W, strain BCK1, stronger effect = lower value 1.01 and 1.05 | locus YJL115W, strain asf1, stronger effect = lower value 1.02 | locus YJL129C, strain trk1, stronger effect = lower value 1.01 | locus YJL134W, strain LCB3, stronger effect = lower value 1.01 | locus YJL154C, strain vps35, stronger effect = lower value 1.01 | locus YJL164C, strain tpk1, stronger effect = lower value 1.01 | locus YJL166W, strain qcr8, stronger effect = lower value 1.01 | locus YJL168C, strain set2, stronger effect = lower value 0.976 | locus YJL187C, strain SWE1 (second series), stronger effect = lower value 1.01 | locus YJL187C, strain SWE1, stronger effect = lower value 1 | locus YJR043C, strain POL32, stronger effect = lower value 0.992
